# Bioassay records as filed in PubChem.
# ugtP null kill: compounds lethal to S. aureus RN4220 ugtP deletion mutant | AID 1259309 | 330,000 tested, 0.54% active | OD600 growth, 16 h | growth inhibition, % (no concentration beside the values); in the data active means growth inhibition above about 68%;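 further: plate controls were untreated wells for no effect and antibiotic for full effect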
# Mtb hypoxia inh: reduces hypoxia-regulated biosensor signal in M. tuberculosis | M. tuberculosis hypoxia-regulated fluorescent reporter, fluorescence | fluorescence inhibition, % (test concentration not listed) | 300,000 tested, 0.1% active | AID 1159583; in the data active means fluorescence inhibition mostly above about 23%, no sharp cut-off; inactive means mostly below about 17%
# Mtb betalactam: beta-lactam sensitization of Mtb H37Rv | M. tuberculosis H37Rv growth with meropenem, percent inhibition | inhibition, % at 25 µM | 330,000 tested, 0.27% active | AID 434955; call rule not given here;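 further: growth measured after seven days incubation then overnight dye step; 0% = bacteria only wells and 100% = bacteria with antibiotic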
# RN4220 kill: kills Staphylococcus aureus RN4220; 330,000 tested, 0.33% active; inhibition, % (test concentration not listed); AID 1259311; S. aureus RN4220 growth, OD600, 16 h; in the data active means inhibition above about 85%;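 further: plate controls were untreated cells for no effect and reference antibiotic for full effect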
# * = called active by the depositor; · = not tested or not shown. A selection: hits, their analogues and other compounds. The true share with any hit is near 0.61%.
SMILES,ugtP null kill,Mtb hypoxia inh,Mtb betalactam,RN4220 kill
C/C(=C1/SC(N2CCCC2)=NC1=O)c1ccc(Br)cc1,-13.2,75.7*,98.6,-5.4
Cn1ncc(C#N)c1N=CN(Cc1ccccc1)Cc1ccccc1,99.8*,·,·,101.1*
O=C(NC(=S)Nc1nc2c(s1)CSc1ccccc1-2)c1ccccc1,83.5*,7.3,·,19.8
COc1ccc(-c2cc(=O)oc3c(C)c(O)ccc23)cc1,-5.8,6.5,8.0,5.5
Cc1ccc(-n2ncc(C#N)c2N=CN2CCN(C)CC2)cc1,4.8,·,·,3.7
CC(=CC(=O)OCCCCCCCCC(=O)O)CC1OCC(CC2OC2C(C)C(C)O)C(O)C1O (configuration not stated),100.2*,7.5,·,100.2*
Cc1c(CCOC(=O)CC23CC4CC(CC(C4)C2)C3)sc[n+]1Cc1ccccc1,100.0*,8.0,84.3,86.9
CCc1nc(SCC(=O)Nc2ccc3c(c2)OCCO3)c2oc3ccccc3c2n1,6.1,·,11.2,5.4
C(=Cc1nc(-c2ccccc2)no1)c1ccccc1,35.0,2.0,·,-5.4
O=C(Nc1cccc(O)c1)c1ccc(Br)cc1,-1.2,8.6,-4.1,9.3
COC(=O)c1cccc(-c2ccc(C=NN3C(=O)C4C5C=CC(C6CC56)C4C3=O)o2)c1 (configuration not stated),-5.1,11.3,·,7.8
c1ccc(-c2nc(-c3cccs3)[nH]c2-c2ccccc2)cc1,4.3,-1.9,-4.3,-3.2
CC(C)COC(=O)c1ccc2c(c1O)C(=O)c1ccccc1C2=O,92.9*,5.5,99.7,92.1*
NC(=O)c1ccc2c(=O)n3c(-c4cccs4)csc3nc2c1,87.6*,6.9,-13.2,6.5
CC1(C)C=Cc2c(c3c(c4c(=O)c(-c5ccc(O)cc5)coc24)OC(C)(C)CC3)O1,26.2,·,10.0,7.4
COc1cc(Cl)c(C)cc1NC(=O)CSc1cc(Cl)ccc1Cl,95.2*,2.1,0.9,1.2
O=C(Nc1cccc(O)c1)c1cccc(C(=O)Nc2cccc(O)c2)c1,4.3,47.4*,10.4,0.5
Cc1ccccc1C(=O)Nc1ccc(C(=O)NN=Cc2ccc(O)c(Br)c2)cc1,-6.4,9.9,·,-1.5
CCN1/C(=C\c2ccc3cc(C)ccc3[n+]2CC)Sc2cc(C)c(C)cc21,100.4*,·,·,100.0*
Cc1nn(-c2ccccc2)c(C)c1C=NNC(=O)c1cc(O)cc(O)c1,9.2,0.2,·,1.5
CN1C(=O)C(=NOC(=O)c2ccccc2)c2ccccc21,6.9,·,·,-2.2
CCOC(=O)c1c(-c2ccccc2)oc2ccc(OCC)cc12,79.2,4.0,77.5,-5.4
O=C(c1ccc(CS(=O)Cc2cccc(Cl)c2)o1)N1CCN(C2CCCCC2)CC1 (configuration not stated),94.9*,4.2,4.5,-3.1
CN1CCC/C1=C/C=C1\SC(=S)NC1=O,10.3,41.2*,-7.3,1.7
CCOC(=O)c1c(-c2ccccc2)oc2ccc(OC)cc12,89.6*,·,80.1,-2.5
SMILES,ugtP null kill,Mtb hypoxia inh,Mtb betalactam,RN4220 kill
CC1CN(C(C)CO)C(=O)c2cccc(NS(=O)(=O)c3ccccc3)c2OC1CN(C)S(=O)(=O)c1ccccc1 (configuration not stated),-3.9,4.1,·,4.2
Cc1nc(Nc2ccc(Cl)c(Cl)c2)sc1C(=O)Nc1ccccc1,98.9*,8.1,93.5,93.3*
O=C(NCCc1ccccc1)c1ccc(CS(=O)Cc2cccc(Cl)c2)o1 (configuration not stated),87.3*,3.9,0.8,-5.5
COc1ccc(N=C2SC(=Cc3ccc(C)o3)C(=O)N2CC(C)C)cc1,42.6,3.7,·,-3.5
CN(C)CCSc1nc2cc(S(=O)(=O)N3CCCCC3)ccc2o1,5.1,35.3*,3.4,4.8
CC(C)(C)c1ccc(OCc2ccc(C(=O)NN=Cc3ccc(O)c(O)c3)cc2)cc1,93.7*,9.6,·,46.6
Cc1ccc(C2CC2C(=NO)c2ccc(F)cc2)cc1 (configuration not stated),6.0,18.7,·,2.0
O=C(NN=Cc1c[nH]c2ccccc12)c1cc(-c2ccc(-c3ccccc3)cc2)n[nH]1,27.9,3.7,·,87.3*
O=C(c1ccco1)N(CC1CCCO1)c1nc(-c2ccccc2)cs1 (configuration not stated),85.7*,-5.5,1.6,-6.7
Cc1nc(SCc2ccccc2F)c2oc3ccccc3c2n1,9.0,39.8*,8.0,8.0
COc1ccc(OC)c(Nc2c3ccccc3nc3ccccc23)c1,·,·,15.5,·
CCCCNC(=S)NN=CC1=CCC2CC1C2(C)C (configuration not stated),25.5,0.4,·,-2.2
CN(C)C=Nc1nc(-c2ccc3c(c2)OCO3)cs1,-4.9,10.7,·,7.6
O=C1NC(=S)SC1=Cc1ccc(Cl)cc1,98.8*,-3.2,·,95.1*
